From ChEMBL document CHEMBL1961873, “Compounds: GSK PKIS; Assays: Nanosyn kinase panel” (2012) come the findings set out here.

Test [1] has as its target RAF proto-oncogene serine/threonine-protein kinase (Homo sapiens) (UniProt P04049). The conditions noted are these: at 1 µM.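 Further: values are the mean percent inhibition of CRAF.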
For test [2], the target named is T1, Interleukin-1 receptor-associated kinase 4 (Homo sapiens) (UniProt Q9NWZ3).
T1 sequence (whole entry): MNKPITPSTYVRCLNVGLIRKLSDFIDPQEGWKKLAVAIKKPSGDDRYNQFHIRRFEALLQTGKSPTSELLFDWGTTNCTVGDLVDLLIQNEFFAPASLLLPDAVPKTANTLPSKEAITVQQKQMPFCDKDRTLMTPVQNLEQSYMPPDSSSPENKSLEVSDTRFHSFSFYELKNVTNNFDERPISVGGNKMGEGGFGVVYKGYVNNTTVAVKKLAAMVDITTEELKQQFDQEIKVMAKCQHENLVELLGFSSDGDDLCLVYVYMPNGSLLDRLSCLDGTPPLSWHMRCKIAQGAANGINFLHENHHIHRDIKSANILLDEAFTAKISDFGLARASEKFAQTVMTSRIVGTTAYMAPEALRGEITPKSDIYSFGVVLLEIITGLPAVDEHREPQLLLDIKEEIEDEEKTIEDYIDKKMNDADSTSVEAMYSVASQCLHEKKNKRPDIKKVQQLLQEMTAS
Particulars: at 0.1 µM.

The target of test [3] is T1, Interleukin-1 receptor-associated kinase 4 (Homo sapiens). The conditions noted are these: at 1 µM.
For test [4], the target named is Leucine-rich repeat serine/threonine-protein kinase 2 (Homo sapiens) (UniProt Q5S007). Particulars: at 0.1 µM.
Sequence of Leucine-rich repeat serine/threonine-protein kinase 2 (Homo sapiens) (Q5S007 whole entry): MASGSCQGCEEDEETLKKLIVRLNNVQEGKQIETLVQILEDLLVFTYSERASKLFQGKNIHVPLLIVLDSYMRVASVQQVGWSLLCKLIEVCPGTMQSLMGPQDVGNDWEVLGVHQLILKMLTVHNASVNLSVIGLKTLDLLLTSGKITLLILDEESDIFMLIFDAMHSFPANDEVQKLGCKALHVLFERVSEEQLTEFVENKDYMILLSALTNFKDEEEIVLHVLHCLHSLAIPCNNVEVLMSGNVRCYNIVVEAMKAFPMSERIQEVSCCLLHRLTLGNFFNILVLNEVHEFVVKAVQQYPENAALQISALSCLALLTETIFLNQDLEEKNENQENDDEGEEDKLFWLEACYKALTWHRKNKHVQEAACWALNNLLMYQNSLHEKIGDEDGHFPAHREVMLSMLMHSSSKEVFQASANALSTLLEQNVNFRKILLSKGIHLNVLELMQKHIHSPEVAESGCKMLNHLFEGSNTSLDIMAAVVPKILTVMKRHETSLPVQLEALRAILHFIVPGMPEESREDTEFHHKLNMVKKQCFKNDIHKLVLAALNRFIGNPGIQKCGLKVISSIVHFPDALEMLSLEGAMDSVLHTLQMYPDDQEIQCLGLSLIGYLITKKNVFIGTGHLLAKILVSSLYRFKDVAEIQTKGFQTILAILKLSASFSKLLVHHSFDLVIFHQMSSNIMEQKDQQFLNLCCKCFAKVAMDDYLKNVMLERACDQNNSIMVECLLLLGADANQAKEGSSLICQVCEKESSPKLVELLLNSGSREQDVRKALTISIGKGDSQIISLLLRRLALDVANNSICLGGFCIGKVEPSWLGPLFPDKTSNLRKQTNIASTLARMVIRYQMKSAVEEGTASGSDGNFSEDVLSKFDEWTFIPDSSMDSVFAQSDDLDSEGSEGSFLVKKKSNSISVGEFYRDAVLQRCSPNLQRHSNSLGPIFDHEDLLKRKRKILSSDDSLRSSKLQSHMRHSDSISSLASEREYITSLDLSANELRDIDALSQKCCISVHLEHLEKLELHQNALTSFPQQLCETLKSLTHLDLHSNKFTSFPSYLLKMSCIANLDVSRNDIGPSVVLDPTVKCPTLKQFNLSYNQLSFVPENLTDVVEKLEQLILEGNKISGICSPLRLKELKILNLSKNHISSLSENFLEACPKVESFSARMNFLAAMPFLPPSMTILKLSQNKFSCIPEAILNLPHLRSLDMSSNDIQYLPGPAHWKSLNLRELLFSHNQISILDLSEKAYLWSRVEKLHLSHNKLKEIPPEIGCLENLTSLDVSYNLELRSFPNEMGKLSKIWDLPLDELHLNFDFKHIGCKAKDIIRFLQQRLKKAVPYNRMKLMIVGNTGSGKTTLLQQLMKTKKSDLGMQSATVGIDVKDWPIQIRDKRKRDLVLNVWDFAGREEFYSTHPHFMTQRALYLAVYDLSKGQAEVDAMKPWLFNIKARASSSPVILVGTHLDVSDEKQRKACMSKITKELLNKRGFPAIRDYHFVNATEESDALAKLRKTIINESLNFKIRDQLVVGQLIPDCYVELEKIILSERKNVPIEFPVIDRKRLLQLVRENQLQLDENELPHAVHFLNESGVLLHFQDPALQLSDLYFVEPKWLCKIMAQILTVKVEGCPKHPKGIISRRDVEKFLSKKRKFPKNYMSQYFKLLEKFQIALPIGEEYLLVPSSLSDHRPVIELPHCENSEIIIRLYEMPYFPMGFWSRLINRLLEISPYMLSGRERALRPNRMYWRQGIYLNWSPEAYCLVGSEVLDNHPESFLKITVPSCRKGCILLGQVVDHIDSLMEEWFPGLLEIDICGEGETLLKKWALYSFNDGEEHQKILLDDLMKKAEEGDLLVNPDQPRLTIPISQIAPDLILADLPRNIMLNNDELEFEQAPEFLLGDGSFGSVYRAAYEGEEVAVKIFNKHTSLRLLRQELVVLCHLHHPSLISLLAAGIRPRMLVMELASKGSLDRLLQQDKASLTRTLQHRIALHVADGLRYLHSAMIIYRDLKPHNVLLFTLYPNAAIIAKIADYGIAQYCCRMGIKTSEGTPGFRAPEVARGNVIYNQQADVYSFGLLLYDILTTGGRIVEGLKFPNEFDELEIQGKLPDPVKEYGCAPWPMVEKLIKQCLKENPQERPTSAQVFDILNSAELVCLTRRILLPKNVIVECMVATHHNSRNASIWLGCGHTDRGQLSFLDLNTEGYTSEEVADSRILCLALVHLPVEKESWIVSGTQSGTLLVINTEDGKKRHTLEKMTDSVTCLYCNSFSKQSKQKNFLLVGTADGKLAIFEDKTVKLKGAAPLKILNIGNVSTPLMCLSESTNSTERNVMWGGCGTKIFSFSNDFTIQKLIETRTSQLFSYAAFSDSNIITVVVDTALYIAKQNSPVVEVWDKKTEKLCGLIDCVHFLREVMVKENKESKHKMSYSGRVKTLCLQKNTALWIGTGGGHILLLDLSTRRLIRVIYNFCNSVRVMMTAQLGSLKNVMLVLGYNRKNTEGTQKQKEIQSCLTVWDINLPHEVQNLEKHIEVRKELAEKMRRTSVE
Test [5] shares this target. Particulars: at 1 µM.
The test system of test [6] is Leucine-rich repeat serine/threonine-protein kinase 2 (Homo sapiens), Q5S007 [G2019S]. The conditions noted are these: at 0.1 µM.
Sequence of Leucine-rich repeat serine/threonine-protein kinase 2 (Homo sapiens), Q5S007 [G2019S] (Q5S007 whole entry G2019S): as the sequence (Q5S007 whole entry) above, with G2019S counted along it
The test system is the same in test [7]. Particulars: at 1 µM.

Molecules are shown by their SMILES.

Sequence of RAF proto-oncogene serine/threonine-protein kinase (Homo sapiens) (P04049 whole entry): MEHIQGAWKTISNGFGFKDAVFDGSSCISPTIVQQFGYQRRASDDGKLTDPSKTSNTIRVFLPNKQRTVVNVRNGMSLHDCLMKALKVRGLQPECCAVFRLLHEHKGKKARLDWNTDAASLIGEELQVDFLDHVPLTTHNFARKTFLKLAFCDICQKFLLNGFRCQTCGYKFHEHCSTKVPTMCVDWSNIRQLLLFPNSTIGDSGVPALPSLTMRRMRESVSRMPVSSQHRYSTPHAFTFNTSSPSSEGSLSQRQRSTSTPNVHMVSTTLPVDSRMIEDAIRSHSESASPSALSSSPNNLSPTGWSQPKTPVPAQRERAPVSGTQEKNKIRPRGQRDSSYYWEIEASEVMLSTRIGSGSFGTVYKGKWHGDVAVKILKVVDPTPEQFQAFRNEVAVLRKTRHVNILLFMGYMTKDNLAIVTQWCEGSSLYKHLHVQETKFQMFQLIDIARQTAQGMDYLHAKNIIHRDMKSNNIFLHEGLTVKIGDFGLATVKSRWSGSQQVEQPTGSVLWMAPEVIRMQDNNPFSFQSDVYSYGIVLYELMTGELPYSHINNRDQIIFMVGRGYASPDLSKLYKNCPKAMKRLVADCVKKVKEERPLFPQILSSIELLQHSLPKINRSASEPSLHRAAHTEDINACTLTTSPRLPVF

Broadly, the inhibition is the relative decrease from the control value, in per cent. Consider `CCc1nn2ncccc2c1-c1ccnc(NC2CC2)n1`, for which the inhibition in test [1] is -3.3%; in test [2], 1.42%; in test [3] it was 1.5%; in test [4], 0.11%; in test [5], 4.02%; in test [6], 1.77%. The inhibition in test [7] stood at 4.72%.
Turning to `Clc1ccc(-c2nn3ncccc3c2-c2ccnc(Nc3ccccc3)n2)cc1`, the inhibition in test [1] was -3.34%; in test [2] it was -3.75%; in test [3] it was 1.51%; in test [4], 1.23%; in test [5], 5.86%; in test [6], 3.01%. Further, the inhibition in test [7] was determined as 8.26%.
Take `CNC(=O)c1cc(-c2ccc(F)cc2)cc(-c2ccc(S(=O)(=O)N3CCCC3)cc2)c1N`: the inhibition was -2.71% in test [1]; 0.68% in test [2]; 1.45% in test [3]; 1.42% in test [4]; 2.9% in test [5]; 4.27% in test [6]. Further, the inhibition in test [7] was 5.64%.
Take `CC(=O)NCc1cccc(C#Cc2cncnc2Nc2ccc(OCc3cccc(F)c3)c(Cl)c2)c1`: the inhibition in test [1] is -4.04%; in test [2], 2.92%; in test [3], 0.5%; in test [4], 0.41%; in test [5], 7.51%; in test [6], 2.36%. For the same compound, in test [7], the inhibition is 7.6%.
On to `COc1ccc(-c2nn3ncccc3c2-c2ccnc(Nc3ccc4c(c3)OCCO4)n2)cc1`, for which the inhibition in test [1] was -7.5%; in test [2], -0.42%; in test [3] it was -0.94%; in test [4], 7.1%; in test [5], 11.4%; in test [6], 6.14%. Moreover, the inhibition in test [7] is 10.2%.
`COc1cc2c(cc1Nc1nc(Nc3ccsc3C(N)=O)c3cc[nH]c3n1)N(C(=O)CN(C)C)CCC2(C)C`: the inhibition in test [1] was -0.27%; in test [2], -1.47%; in test [3], 2.28%; in test [4] it was 90.7%; in test [5], 98%; in test [6], 85.4%. In test [7], the inhibition amounted to 93.9%.
As to `NS(=O)(=O)c1ccc(Nc2ncc(-c3ccccc3)o2)cc1`, the inhibition is -4.28% in test [1]; -2.68% in test [2]; 1.92% in test [3]; 3.47% in test [4]; 15% in test [5]; 5.15% in test [6]. In addition, the inhibition in test [7] amounted to 19.4%.
For the compound `Nc1nc(-c2ccc(F)cc2)c(-c2ccc3ncccc3n2)s1`, the inhibition in test [1] was -6.29%; in test [2], 3.41%; in test [3], 2.12%; in test [4], 1.84%; in test [5], 6.21%; in test [6], 4.54%. The inhibition in test [7] was determined as 10.2%.
Turning to `Fc1ccc(-c2nn3ccccc3c2-c2ccncc2)cc1`, the inhibition in test [1] was -9.31%; in test [2], 2.69%; in test [3], 0.14%; in test [4] it was 1.66%; in test [5] it was 3.74%; in test [6] it was 1.38%. In addition, the inhibition in test [7] turned out to be 4.57%.
As for `NC(=O)c1sc(-n2cnc3ccc(C(F)(F)F)cc32)cc1OCc1ccccc1Br`, the inhibition was -3.37% in test [1]; 0.72% in test [2]; 1.61% in test [3]; 1.61% in test [4]; 6.09% in test [5]; 2.3% in test [6]. In addition, the inhibition in test [7] was determined as 12.8%.
Consider `c1ccc(-c2nc3n(c2-c2ccc4c(c2)OCO4)CCC3)nc1`, for which the inhibition was -1.34% in test [1]; 0.9% in test [2]; 0.56% in test [3]; 1.19% in test [4]; 3.89% in test [5]; 2.25% in test [6]. The inhibition in test [7] came to 3.64%.
Regarding `CN1CCC(n2cnc(-c3ccc(F)cc3)c2-c2ccnc(N)n2)CC1`, the inhibition is -4.14% in test [1]; 3.88% in test [2]; 0.94% in test [3]; 0.66% in test [4]; 1.74% in test [5]; 1.6% in test [6]. In test [7], the inhibition was 9.24%.
Take `c1ccc(COc2ccc(Nc3ncnc4ccc(-c5ccco5)cc34)cc2)cc1`: the inhibition in test [1] was determined as 6.05%; in test [2] it was 0.92%; in test [3], 1.06%; in test [4], 4.27%; in test [5] it was 3.99%; in test [6], 3.97%. For the same compound, the inhibition in test [7] is 1.89%.
`Nc1ncc(-c2cccc(S(N)(=O)=O)c2)c2scc(-c3ccc(F)c(Cl)c3)c12`: the inhibition in test [1] is -4.88%; in test [2], 1.66%; in test [3] it was 2.08%; in test [4], 10.2%; in test [5], 45.8%; in test [6], 11.7%. The inhibition in test [7] stood at 51.2%.
Regarding `CN(C)CCOc1ccc(-c2nc(-c3ccncc3)c(-c3ccc4c(c3)CC/C4=N\O)[nH]2)cc1`, the inhibition in test [1] was 69.9%; in test [2] it was -2.04%; in test [3], 2.08%; in test [4], 2.63%; in test [5], 6.56%; in test [6] it was 2.57%. In addition, the inhibition in test [7] worked out at 9.36%.
With `COC(=O)c1sc(-n2cnc3cc(OC)c(OC)cc32)cc1OCc1ccccc1C(F)(F)F`, the inhibition in test [1] was 3.19%; in test [2], -0.1%; in test [3], 1.88%; in test [4], 4.15%; in test [5] it was 10.7%; in test [6] it was 4.24%. Also, the inhibition in test [7] was found to be 19.4%.
As for `CCn1c(-c2nonc2N)nc2c(C#CC(C)(C)O)ncc(OC3CCNCC3)c21`, the inhibition amounted to 1.95% in test [1]; 2.02% in test [2]; 1.93% in test [3]; 0.26% in test [4]; 6.79% in test [5]; 3.92% in test [6]. For the same compound, the inhibition in test [7] was found to be 12%.
Regarding `Fc1ccc(-c2cc(-c3c[nH]nc3-c3ccccn3)ccn2)cc1`, the inhibition in test [1] is -1.83%; in test [2], 2.71%; in test [3] it was 1.76%; in test [4], 2.24%; in test [5], 5.28%; in test [6] it was 3.03%. For the same compound, the inhibition in test [7] was determined as 4.92%.
As for `CN1CCC(n2cnc(-c3ccc(F)cc3)c2-c2ccnc(Nc3ccccc3)n2)CC1`, the inhibition was -0.18% in test [1]; 1.95% in test [2]; 1.28% in test [3]; 1.16% in test [4]; 3.05% in test [5]; 1.22% in test [6]. Also, the inhibition in test [7] is 5.12%.
For the compound `CCCN1CCC(c2ccc(Nc3nc(Nc4cc(F)ccc4C(N)=O)c4cc[nH]c4n3)c(OC)c2)CC1`, the inhibition in test [1] turned out to be 17.1%; in test [2], 3.12%; in test [3], 3.69%; in test [4], 85.5%; in test [5] it was 89.7%; in test [6], 79.9%. In addition, the inhibition in test [7] was determined as 64.4%.
As to `COc1cc(Nc2nccc(Nc3ccc4c(C)n[nH]c4c3)n2)cc(OC)c1OC`, the inhibition in test [1] was -9.69%; in test [2] it was -1.6%; in test [3], 6.36%; in test [4], 9.84%; in test [5], 17.6%; in test [6], 10.8%. For the same compound, the inhibition in test [7] came out at 43.7%.
For `CS(=O)(=O)CCNCc1ccc(-c2ccc3ncnc(Nc4ccc(OCc5ccccc5)c(C(F)(F)F)c4)c3c2)o1`, the inhibition in test [1] stood at 0.04%; in test [2], 0.72%; in test [3], 1.09%; in test [4] it was 2.22%; in test [5], 4.18%; in test [6] it was 4.54%. In test [7], the inhibition was 5.03%.
Regarding `O=S(=O)(CCNCc1ccc(-c2ccc3ncnc(Nc4ccc(OCc5cccc(F)c5)c(Cl)c4)c3c2)o1)c1ccccc1`, the inhibition in test [1] turned out to be 1.37%; in test [2], 2.14%; in test [3] it was 2.63%; in test [4], 4.97%; in test [5] it was 4.53%; in test [6], 6.27%. Also, the inhibition in test [7] came to 9.28%.
